Assay outcomes deposited in PubChem BioAssay by Broad Institute.
In the library only some 2.1% were active in any assay of this set; here they are far more common.
Ecoli rRNA inh: inhibitors of bacterial rRNA selective over humanized ribosomes; E. coli WT GFP vs humanized-ribosome RFP mutants, fluorescence, 24 h; hits give low values; DMSO median 0, no signal -100; GFP signal change (wild-type ribosome), % (concentration not given with the values); 1.6% of 350,000 active;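 active means significant combined selectivity score with lowered wild-type GFP, culture density cut under 30%, mutant RFP and density less affected; inactive means any of these conditions unmet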
ERAP1 inh: ERAP1 (human) enzyme inhibition. inhibition, % at 10.7 µM. recombinant ERAP1, Leu-AMC fluorescence, 60 min. 0.15% of 340,000 active. AID 652197;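 active means mean replicate inhibition of at least 30%, or all replicates individually reaching that 30% level; inactive means mean below 30% and not every replicate reaching it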;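 further: 0% = neutral control wells and 100% = L-leucinethiol positive control wells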
PvdQ inh: P. aeruginosa PvdQ acylase inhibition | purified PvdQ acylase, fluorescence plate reader | inhibition, % at 10 µM | AID 488965 | 0.063% of 340,000 active; in the data active means inhibition above about 30%, passing the limit was not always enough;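 further: 0% = vehicle neutral wells and 100% = reference inhibitor wells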
CFTR F508del cor: CFTR F508del correction in bronchial cells. activity (quench increase), % at 7.58 µM. AID 720511. 0.36% of 350,000 active. CFBE cells, YFP halide quenching; stimulated with forskolin plus potentiator P3; % fluorescence drop versus neutral controls;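 active means mean added fluorescence quench of at least 8% versus neutral control, with both replicates also reaching 8%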;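 further: cells transiently co-express mutant CFTR-F508del with the halide-sensitive YFP; corrector assay measuring rescue of mutant channel to the surface after 24 h compound exposure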
ARNT-TACC3 inh: ARNT/TACC3 interaction disruption | Q9Y6A5 | AlphaScreen His-ARNT PAS-B/GST-TACC3 binding, luminescence; TACC3 fragment carries E629A point mutation | inhibition, % at 9.99 µM | 0.66% of 390,000 active | AID 623870;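 active means mean inhibition of replicates at least 50% and at least half of replicates each reaching 50%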;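 further: 0% = complete ARNT plus TACC3 wells and 100% = ARNT alone without TACC3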
Numbers without * were called inactive; · = no result shown.

SMILES	Ecoli rRNA inh	ERAP1 inh	PvdQ inh	CFTR F508del cor	ARNT-TACC3 inh
O=S(=O)(O)c1cccc2c(N=Nc3ccc(O)c4ncccc34)cccc12	-1	15	-2	·	73*
O=C(NCCc1c[nH]c2ccccc12)C(=O)NCC1OCCCN1S(=O)(=O)c1ccc(F)cc1 (stereo not given)	-18*	3	-4	·	-3
CN(CC(=O)Nc1ccccc1Cl)C(=O)c1cccc(S(=O)(=O)N2CCN(c3ccccc3)CC2)c1	-6	0	-7	-1	1
COc1ccc(NC(=O)c2cc(S(=O)(=O)N3CCOCC3)ccc2C)cc1S(=O)(=O)N1CCOCC1	1	3	0	10*	-4
COc1ccc(NC(=S)NCc2cccnc2)cc1	-4	0	-15	-1	-19
O=C(c1ccc2c(=O)n(C3CCCC3)c(=S)[nH]c2c1)N1CCCCCC1	-28*	-3	-9	1	0
O=C(O)CCC(=O)Nc1ccc(SSc2ccc(NC(=O)CCC(=O)O)cc2)cc1	6	38*	-3	-1	7
Cc1cccc(/C=C2\Sc3ccc(C(=O)N4CCCCC4)cc3N(C)C2=O)c1	2	-1	-8	1	26
Cc1ccc2oc(C(=O)NCc3ccc(S(N)(=O)=O)cc3)cc(=O)c2c1	7	2	0	1	-4
CCC(C)[C@H](NC(=O)N1CCn2c1nc1ccccc12)C(=O)NCCc1ccc(OC)c(OC)c1 (stereo not given in full)	-20*	-1	-12	-3	4
COCCCN=C1NN=C(c2cc(C)n(Cc3ccco3)c2C)CS1	3	8	-6	18*	4
CCc1ccc2oc(C(=O)NCCc3ccc(S(N)(=O)=O)cc3)cc(=O)c2c1	-34*	2	-17	3	-5
Cc1ccc(-c2csc3nc4c5ccccc5c(NCCCN(C)C)nn4c(=O)c23)cc1	-62	4	-3	-1	67*
CCCNC(=O)N1CC2(CN(Cc3ccncc3)C2)c2c(n(C)c3cc(OC)ccc23)[C@@H]1CO	1	3	·	1	·
CN1C(=O)/C(=C/c2cccc(Cl)c2)Sc2ccc(C(=O)N3CCCC3)cc21	-35*	-2	·	4	·
CCCC(=O)Nc1ccc2c(c1)OC[C@@H](C)N(Cc1cccc(F)c1)C[C@@H](C)[C@@H](OC)CN(C)C2=O	-3	0	·	3	-5
C[C@H]1CCCCO[C@@H](CN(C)C(=O)c2ccncc2)[C@@H](C)CN([C@@H](C)CO)C(=O)c2cc(NS(=O)(=O)c3cn(C)cn3)ccc2O1	3	-1	·	-3	-16
O=C1CCCC(O)=C1N=Nc1c(Cl)cc(Cl)cc1Cl	·	·	-8	·	-30
O=C1CCCC(O)=C1Sc1cc(Cl)c(Cl)cc1Cl	-23*	-5	·	-1	·
CN(C)CCN(Cc1ccco1)C(=O)c1cc2c(Cl)nc3ccccc3c2s1	-33*	-1	-5	·	-13
C[C@H]1CN([C@@H](C)CO)C(=O)c2cc(NS(=O)(=O)c3cccs3)ccc2O[C@@H]1CN(C)Cc1ccc(C(=O)O)cc1	1	-2	·	0	-5
C#CCN(C)CCCOc1ccc(Cl)cc1Cl	·	-3	2	8.9*	-9
CC1CCCN(C(=O)c2ccc3c(=O)n(C4CCCC4)c(=S)[nH]c3c2)C1 (stereo not given)	15	6	-7	-1	-6
CO[C@H]1CN(C)C(=O)c2cc(NS(=O)(=O)c3cn(C)cn3)ccc2OC[C@H](C)N(CCC(F)(F)F)C[C@@H]1C	1	3	·	4	-11
Nc1cccc2c(O)cccc12	-28*	-3	4	1	2
SMILES	Ecoli rRNA inh	ERAP1 inh	PvdQ inh	CFTR F508del cor	ARNT-TACC3 inh
COc1ccc2c3c(n(C)c2c1)[C@H](CO)N(C(C)=O)CC31CCN(Cc2ccc(Cl)cc2)CC1	2	1	·	7	·
C/C=C/c1ccc2c(c1)O[C@H](CN(C)C(=O)c1ccccn1)[C@@H](C)CN([C@H](C)CO)S2(=O)=O	1	0	·	-3	-7
COc1ccc(/C(N)=N/OC(=O)Cc2ccc(OC)c(OC)c2)cc1	-26*	1	-4	-1	-2
Cc1ccccc1-c1ccc(/C=C2/SC(N3CCOCC3)=NC2=O)o1	5	9	-5	-2	1
CSCCC1NC(=O)C(C(C)=NNC(N)=O)=C1O (stereo not given)	18	0	-7	-1	74*
C[C@H]1CN([C@@H](C)CO)S(=O)(=O)c2ccc(C#CC3CC3)cc2O[C@H]1CN(C)C(=O)CN(C)C	-1	0	·	2	-1
O=C(O)CCC(=O)Nc1ccc(F)cc1	·	·	-1	·	2
CN1/C(=C\C(=S)NC(=O)c2ccccc2Cl)C(C)(C)c2ccccc21	-41	-1	6	·	1
CCc1nnc(N/N=C/c2ccc(O)c(OC)c2)n1N	-7	-1	-13	1	0
CCOc1cc2[nH]c(=S)n(C(C)C)c(=O)c2cc1OCC	·	·	-8	·	-12
Cc1ccc(-c2cnc3c(c2)C(=O)N([C@@H](C)CO)C[C@@H](C)[C@H](CN(C)C(=O)CN(C)C)O3)cc1	4	·	·	-2	-5
N#C/C(=C(/O)c1ccc(Br)s1)c1nc2ccccc2[nH]1	1	-1	-6	10.0*	-8
CCCCn1nc2cc(C(=O)NCCc3ccc(C)cc3)ccc2c1OCC	-38*	-4	-14	-2	·
Cc1ccc(S(=O)(=O)N2CCOCC2)cc1C(=O)N1CCOCC1	·	·	6	·	-9
Cc1ccc2nc(Cl)c3cc(C(=O)N(CCN(C)C)Cc4ccco4)sc3c2c1	-16	5	-11	1	11
O=C(Nc1ccc(-c2ccccc2)cc1)[C@@H]1[C@@H](CO)[C@@H]2Cn3c(cccc3=O)[C@H]1N2Cc1cncnc1	0	2	·	2	-11
CCC(CO)n1c(=S)[nH]c2cc(OC)c(OC)cc2c1=O (stereo not given)	-22*	1	1	-3	0
CN1/C(=C/C(=S)NC(=O)C2(C)CC2(Cl)Cl)C(C)(C)c2ccccc21 (stereo not given)	-36	0	-6	-1	48*
COc1ccccc1C(=O)NC(=S)/C=C1/N(C)c2ccccc2C1(C)C	-29	7	5	10.0*	12
COc1ccc(CCNC(=O)[C@@H](NC(=O)N2CCn3c2nc2ccccc23)C(C)C)cc1OC	-9	3	3	3	·
Cc1ccc(-c2nc(NCCCN(C)C)c3ccccc3n2)cc1	27	-1	·	-1	·
Cc1onc(-c2c(Cl)cccc2Cl)c1-c1nc2cc(Cl)ccc2c(=O)o1	-34*	-4	·	-1	·
